The whole screen tested about 2,300 compounds, of which about 330 (14%) showed activity. The list is a sample of the results. A number with no mark means an inactive call.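 Rule for the calls: active = median modified Z-score above 1.96; inactive = 1.96 or below.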
The compounds below were run on HepG2 Srxn1-GFP reporter cells (+30 nM CDDO-Me) (assay: Srxn1-GFP intensity median modified Z-score relative to plate median; higher = stronger NRF2 / oxidative stress reporter activation, active = hit call of the paper). Conditions: 10 µM; exposure time: 24h.
Procedure, shortened: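 The modified Z-score of GFP intensity was computed per plate, and the median over replicates is reported. HepG2 Srxn1-GFP BAC reporter cells in three replicate plates were treated for 24 h with compound at 10 μM plus an NRF2 activator at 30 nM (≤0.1% DMSO). Per-cell cytoplasmic GFP came from confocal images, excluding those with under 100 cells, and scaling used 1.4826 × median absolute deviation.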

Row | Structure (SMILES) | Srxn1-GFP intensity median modified Z-score
1 | CNc1ccc(C(=O)CC(O)CCC(C)C2OC(=O)CC(O)CC(=O)CC(O)CC(O)CC(O)CC(O)CC3(O)CC(O)C(C(=O)OC)C(CC(OC4OC(C)C(O)C(N)C4O)C=CC=CC=CC=CC=CC=CC=CC2C)O3)cc1 (configuration not stated) [euspeclibcmpd1836] | 0.559
2 | NC1C[C@H]1c1ccccc1 (some centres not stated) [euspeclibcmpd300] | 1.01
3 | CCOC(=O)CC(SP(=S)(OC)OC)C(=O)OCC (configuration not stated) [euspeclibcmpd992] | 0.167
4 | OC[C@@H]1CCCN2CCCC[C@H]12 [euspeclibcmpd1729] | -0.476
5 | CCN1C[C@@]2(COC)C3[C@@H](OC)[C@H]4[C@@H]1[C@]3(C(OC)C[C@H]2O)C1C[C@@]2(O)[C@H](OC(=O)c3ccccc3)C1[C@]4(OC(C)=O)[C@@H](O)[C@@H]2OC (some centres not stated) [euspeclibcmpd686] | 0.0544
6 | COP(=O)(OC)OC=C(Cl)Cl [euspeclibcmpd1300] | 1.08
7 | CN(C)C(=S)SSC(=S)N(C)C [euspeclibcmpd571] | 1.95
8 | N#CC(=Cc1cccc(O)c1)C(=O)O [euspeclibcmpd2014] | 0.195
9 | Oc1cc(Cl)ccc1Oc1ccc(Cl)cc1Cl [euspeclibcmpd800] | 3.85 (active)
10 | Oc1ccc(Cl)cc1 [euspeclibcmpd227] | -0.0545
11 | CC(Oc1ccc(Cl)cc1Cl)C(=O)O (configuration not stated) [euspeclibcmpd2066] | 0.00229
12 | CCOc1cc(C=O)ccc1O [euspeclibcmpd2137] | 0.0734
13 | CNc1ccccc1C(=O)O [euspeclibcmpd1568] | -0.451
14 | CCC(C)C(=O)O[C@@H]1C[C@@]2(C)[C@H](c3ccoc3)OC(=O)CC23OC2(C)O[C@]14[C@]1(C)[C@@H](CC(=O)OC)C5(C)CC1(O)[C@](O)(C5OC(=O)C1(C)OC1C)[C@@H](OC(C)=O)[C@]34O2 (some centres not stated) [euspeclibcmpd1590] | 1.25
15 | N=C(N)NOCCC(N)C(=O)O (configuration not stated) [euspeclibcmpd2161] | -0.447
16 | C#C[C@]1(O)CC[C@H]2[C@@H]3CC=C4CC(=O)CCC4C3CC[C@@]21CC (some centres not stated) [euspeclibcmpd2176] | 0.145
17 | NCCCc1c[nH]c2ccccc12 | 1.08
18 | CC1=C2C3OC(=O)C(C)[C@@H]3CC[C@@]2(C)C=CC1=O (some centres not stated) [euspeclibcmpd1347] | 0.307
19 | CC=C(C)C(=O)O[C@H]1C[C@@H](OC(C)=O)[C@@]2(C(=O)OC)CO[C@@H]3C2[C@]12CO[C@](O)(C(=O)OC)[C@H]2[C@](C)([C@]12O[C@@]1(C)[C@H]1C[C@@H]2OC2OC=C[C@@]21O)[C@@H]3O (some centres not stated) [euspeclibcmpd1486] | 2.24 (active)

Row | Structure (SMILES) | Srxn1-GFP intensity median modified Z-score
20 | C#C[C@]1(O)CCC2C3CC=C4CC(=O)CCC4C3CC[C@@]21CC (some centres not stated) [euspeclibcmpd2251] | -0.375
21 | O=c1n(Cl)c(=O)n(Cl)c(=O)n1Cl [euspeclibcmpd935] | -0.815
22 | c1ccc(/N=N\c2ccccc2)cc1 [euspeclibcmpd1762] | 0.733
23 | C[C@]12CCC(=O)CC1=CCC1C2CC[C@@]2(C)C1CC[C@@H]2O (some centres not stated) [euspeclibcmpd2134] | -0.455
24 | C[C@]12CCC3c4ccc(OC(=O)N(CCCl)CCCl)cc4CCC3C1CC[C@@H]2O (some centres not stated) [euspeclibcmpd984] | 2.13 (active)
25 | CCN(C)C(=O)Oc1cccc([C@H](C)N(C)C)c1 [euspeclibcmpd2067] | -0.306
26 | COC[C@]12CN(C=O)C3[C@@H]4[C@H](OC)C1[C@]3(C1CC3(O)C(OC)C(O)[C@]4(OC(C)=O)C1C3OC(=O)c1ccccc1)[C@@H](OC)C[C@H]2O (some centres not stated) [euspeclibcmpd1413] | -0.00565
27 | COc1cc2c(cc1O)CC1c3c(cc(O)c(OC)c3-2)CCN1C (configuration not stated) [euspeclibcmpd1326] | -0.347
28 | COc1cc2c3cc1Oc1c(OC)c(OC)cc4c1[C@@H](Cc1cccc(c1)Oc1ccc(c(O)c1)C[C@@H]3N(C)CC2)N(C)CC4 [euspeclibcmpd1812] | 2.31 (active)
29 | COc1ccc2c(c1O)-c1c(OC)c(OC)cc3c1[C@H](C2)N(C)CC3 [euspeclibcmpd1537] | -0.343
30 | O=C(NC(O)C(Cl)(Cl)Cl)NC(O)C(Cl)(Cl)Cl (configuration not stated) [euspeclibcmpd2304] | 0.189
31 | c1ccc2nc(N3CCNCC3)ccc2c1 [euspeclibcmpd578] | -0.285
32 | C[C@@H]1CC(Cl)CCC1C(=O)OC(C)(C)C (some centres not stated) [euspeclibcmpd1756] | -0.159
33 | CNC(C)(C)Cc1ccccc1 [euspeclibcmpd691] | 0.194
34 | CN1CCc2cc3c(cc2[C@H]1C1OC(=O)c2c1ccc1c2OCO1)OCO3 (some centres not stated) [euspeclibcmpd1552] | -0.0938
35 | C[N+]1(C)CCc2cc3c(cc2[C@H]1C1OC(=O)c2c1ccc1c2OCO1)OCO3 (some centres not stated) [euspeclibcmpd1466] | 2.41 (active)
36 | C#CCN(C)C(C)Cc1ccccc1 (configuration not stated) [euspeclibcmpd993] | -0.386
37 | CCC1(CO)C(=O)NC(=O)NC1=O | 1.07
